We go through 39 compounds from PubChem BioAssay (EPA / NIEHS).

Results filed as inconclusive are left out. The source made the active and inactive calls. Rule for the calls: active = hit-call score of the fitted dose curve at least 0.9, where 1 is the maximum; inconclusive = response in the unintended direction; inactive = score below 0.9.

For this assay, the target named is Hepatocyte nuclear factor 4-alpha (Homo sapiens) (UniProt P41235). Description: ATG_HNF4a_TRANS: Attagene TRANS-FACTORIAL HepG2 Assay for human Hepatocyte Nuclear Factor 4 alpha (HNF4a) (AID 2282982). As to conditions: HepG2 HNF4a transactivation reporter, mRNA readout. The procedure: ATG_TRANS is a cell-based, multiplexed-readout assay that uses HepG2, a human liver cell line, with measurements taken at 24 hours after chemical dosing in a 24-well plate.ATG_HNF4a_TRANS is one of 30 assay component(s) measured or calculated from the ATG_TRANS assay. It is designed to make measurements of mRNA induction, a form of inducible reporter, as detected with fluorescence intensity signals by Reverse transcription polymerase chain reaction (RT-PCR) and Capillary electrophoresis technology.Data from the assay component ATG_HNF4a_TRANS was analyzed into 1 assay endpoint. This assay endpoint, ATG_HNF4a_TRANS, was analyzed in the positive analysis fitting direction relative to DMSO as the negative control and baseline of activity. Using a type of inducible reporter, measures of mRNA for gain-of-signal activity can be used to understand the reporter gene at the transcription factor-level as they relate to the gene HNF4A. Furthermore, this assay endpoint can be referred to as a primary readout, because this assay has produced multiple assay endpoints where this one serves a reporter gene function. To generalize the intended target to other relatable targets, this assay endpoint is annotated to the nuclear receptor intended target family, where the subfamily is orphan.
Hepatocyte nuclear factor 4-alpha (Homo sapiens), sequence (P41235 whole entry, looked up): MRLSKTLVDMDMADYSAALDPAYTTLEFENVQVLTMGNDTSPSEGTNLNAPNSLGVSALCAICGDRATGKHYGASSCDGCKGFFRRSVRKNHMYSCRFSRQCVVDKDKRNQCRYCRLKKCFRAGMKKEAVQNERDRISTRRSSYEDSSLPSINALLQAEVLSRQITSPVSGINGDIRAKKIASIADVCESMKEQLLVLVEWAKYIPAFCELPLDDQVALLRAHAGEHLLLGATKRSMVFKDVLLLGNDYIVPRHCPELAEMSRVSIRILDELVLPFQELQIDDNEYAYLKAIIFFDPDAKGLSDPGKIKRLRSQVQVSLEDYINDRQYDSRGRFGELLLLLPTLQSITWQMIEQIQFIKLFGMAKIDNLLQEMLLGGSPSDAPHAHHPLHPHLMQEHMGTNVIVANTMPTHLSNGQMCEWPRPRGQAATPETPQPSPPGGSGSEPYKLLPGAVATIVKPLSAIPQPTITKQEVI
Human liver HepG2 cells are transiently transfected with multiple reporter transcription units (MRTUs) in 6-well plates using FuGene 6 reagent (Roche; 3 ml FuGene/1 mg DNA). The MRTU constructs are regulated by a cis-regulating element (promoter). […] A major difference between the CIS and TRANS system is that in CIS activities of endogenous TFs are measured, whereas the TRANS assay evaluates changes in activities of exogenous, chimeric NR-Gal4 proteins. […] At the end of 24 hour incubation, total RNA was isolated using TriZol reagent (Invitrogen). The isolated RNA is then reverse-transcribed using oligo(dT) primer and Mo-MLV reverse transcriptase (Invitrogen) with DNAse I (Ambion) treatment for 30 min. The one-tenth of the produced cDNA was amplified by PCR using Taq DNA polymerase (Invitrogen) and two reporter sequence-specific primers. The PCR products were fluorescently labeled by primer extension with 6-arboxyfluorescein (6-FAM) 5'-labeled reporter sequence-specific primer (2 min at 95 C, 20 s at 68 C and 10 min at 72 C) and these products were digested with 5U of HpaI (New England Biolabs) for 2h at 37 C. The fragments were purified using Qiaquick PCR columns (Qiagen), analyzed on an ABI 3130xL genetic analyzer (Applied Biosystems) with peak positions identified by using a set of X-rhodamine (ROX)-labeled MapMarker1000 molecular weight standards (BioVentures). The raw capillary electrophoresis data was processed using Attagraph software (Attagene).
Take `O=c1n(CC2CO2)c(=O)n(CC2CO2)c(=O)n1CC1CO1` (centres undefined): the compound was called inactive.
The value for `Cn1cnc([N+](=O)[O-])c1Sc1ncnc2nc[nH]c12` was “inactive”; that for `CC1(C)C(=O)N(Br)C(=O)N1Br` was “inactive”.
For the compound `CC(C)=CCCC(C)CCO` (centres undefined), the result was inactive.
Regarding `COC(=O)CC(=O)OC`, the compound was classed as inactive.
In the case of `CC(C)=CCCC(C)=CC=O`, the result was inactive.
For `C1N2CN3CN1CN(C2)C3`, the outcome was inactive.
For `CCCC(=O)OCC`, the result was inactive.
`C[C@](N)(Cc1ccc(O)c(O)c1)C(=O)O`: the outcome was inactive.
For `Cn1c(=O)c2c(ncn2C)n(C)c1=O`, the result was inactive.
On to `CCc1cc(SCc2sc(-c3ccc(C(F)(F)F)cc3)nc2CN2CCN(c3ccc(OC)cc3)CC2)ccc1OCC(=O)O`, for which the outcome was inactive.
Consider `O=C(O)CCN(C1(C(=O)NO)CCCC1)S(=O)(=O)c1ccc(Oc2ccc(F)cc2)cc1`, for which the compound was called inactive.
The value for `CCCN(C1CCN(C(=O)C2CCNCC2)CC1)[C@@H]1CCc2ccc(OC)cc2C1` was “inactive”; that for `CC(=O)OC[C@H]1O[C@@](COC(C)=O)(O[C@H]2O[C@H](COC(C)=O)[C@@H](OC(C)=O)[C@H](OC(C)=O)[C@H]2OC(C)=O)[C@@H](OC(C)=O)[C@@H]1OC(C)=O` was “inactive”; that for `COC(=O)c1c(Cl)c(Cl)c(C(=O)OC)c(Cl)c1Cl` was “inactive”.
For the compound `On1ccccc1=S`, the compound was called inactive.
On to `Nc1ccc(Nc2ccccc2)cc1`, for which the result was inactive.
Consider `CC[C@H](C)C(=O)O[C@H]1C[C@@H](C)C=C2C=C[C@H](C)[C@H](CC[C@@H]3C[C@@H](O)CC(=O)O3)[C@H]21`, for which the call was inactive.
Regarding `COCCOCCOCCOC`, the call was inactive.
In the case of `COc1ccc(-n2nc(C(F)F)cc2-c2ccc(S(C)=O)cc2)cc1` (centres undefined), the call was inactive.
For `O=C1OC(=O)C2C3C=CC(C3)C12` (centres undefined), the compound was classed as inactive.
In the case of `Cn1c(=O)cc(Oc2ccc(F)cc2F)c2cnc(NCC(C)(C)O)nc21`, the result was inactive.
Turning to `CNCc1ccc(NC(=O)c2c[nH]c3c2C(=O)CCC3)cc1`, the result was inactive.
As to `CC(C)CCO`, the result was inactive.
To `Cc1ccc(N)cc1O` belongs “inactive”; to `O=C(O)c1cccc(N(Cc2cccnc2)c2ccc(OC(F)F)c(OC(F)F)c2)c1`, “inactive”; to `CCCCCCCCO`, “inactive”.
Regarding `Fc1ccccc1[C@@H](F)COC1CCC(Nc2ncnc3[nH]ncc23)CC1` (some centres undefined), the outcome was inactive.
With `CC(C)CCCCCCCOC(=O)CCCCC(=O)OCCCCCCCC(C)C`, the compound was classed as inactive.
To `Oc1ccc2c(c1)-c1ccccc1C2` belongs “inactive”; to `CC[C@H]1CC[C@H](NCc2cc3c(cc2OC)[C@H]2C[C@H]2C(=O)N3C)[C@H](c2ccccc2)N1`, “inactive”.
Take `COCCOc1cc2cc(C(=O)NC3CCN(C(C)C)CC3)n(CC(=O)Nc3ccc(Cl)cn3)c2cn1`: the outcome was inactive.
Regarding `COc1cccc(-c2ccc(/C=C\CN3CCCCCC3)cc2Cl)c1`, the compound was called inactive.
As to `CCCCC(CC)COC(=O)c1ccc(C(=O)OCC(CC)CCCC)cc1` (centres undefined), the compound was classed as inactive.
For the compound `O=C(O)c1cc(N=Nc2ccc(S(=O)(=O)Nc3ccccn3)cc2)ccc1O`, the outcome was inactive.
Turning to `CCCCC(CC)COC(=O)CCCCCCCCC(=O)OCC(CC)CCCC` (centres undefined), the outcome was inactive.
In the case of `O=C(OC[C@H]1O[C@@H](OC(=O)c2cc(O)c(O)c(OC(=O)c3cc(O)c(O)c(O)c3)c2)[C@H](OC(=O)c2cc(O)c(O)c(OC(=O)c3cc(O)c(O)c(O)c3)c2)[C@@H](OC(=O)c2cc(O)c(O)c(OC(=O)c3cc(O)c(O)c(O)c3)c2)[C@@H]1OC(=O)c1cc(O)c(O)c(OC(=O)c2cc(O)c(O)c(O)c2)c1)c1cc(O)c(O)c(OC(=O)c2cc(O)c(O)c(O)c2)c1`, the compound was called inactive.
Take `C=CC(=C)CCC=C(C)C`: the compound was classed as inactive.
For the compound `Cc1ccc(S(=O)(=O)O)cc1C`, the compound was classed as inactive.
